Source: publication PMC7862700, “An all-to-all approach to the identification of sequence-specific readers for epigenetic DNA modifications on cytosine”

Tests used:
Assay in all cases: DAPPL (digital affinity profiling via proximity ligation, sequencing); 10 mM Tris-HCl pH 7.5, 50 mM NaCl, 1 mM DTT, 4% glycerol, room temperature, 30 min; GST-TFs on glutathione beads, 16-mer random dsDNA library, 0.1% formaldehyde crosslink after washing; high values mean tight binding
Details in all cases: protein: recombinant; tags: N-terminal GST; dsDNA, one strand shown
FEV = biological target: T1, FEV (Homo sapiens, UniProt Q99581 1-238)
T1 sequence: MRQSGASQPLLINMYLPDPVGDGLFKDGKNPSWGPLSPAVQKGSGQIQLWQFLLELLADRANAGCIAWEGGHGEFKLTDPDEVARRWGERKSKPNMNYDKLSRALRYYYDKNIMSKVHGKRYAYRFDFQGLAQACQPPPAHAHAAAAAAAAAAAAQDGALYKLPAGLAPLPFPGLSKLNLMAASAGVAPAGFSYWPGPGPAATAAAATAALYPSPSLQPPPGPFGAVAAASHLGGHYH
Method in brief: (§1)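 Beads coated with glutathione captured GST-fused human transcription factors that had been expressed in yeast, and the factors were then given DNA barcodes and pooled with a tag-only sample. The pools were incubated with 200 nmole of a random double-stranded 16-mer DNA library in Tris/NaCl/DTT/glycerol buffer for 30 min at room temperature, washed, crosslinked with 0.1% formaldehyde and proximity-ligated with BsaI/T4 ligase at 37 °C for 1 h. PCR amplification and Illumina NextSeq500 sequencing came last. Binding signal is each hexamer's read frequency for a factor divided by its frequency for the tag-only sample.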

ETV5 = ETV5 (Homo sapiens, UniProt P41161 1-510)
Chain of ETV5 (P41161 whole entry): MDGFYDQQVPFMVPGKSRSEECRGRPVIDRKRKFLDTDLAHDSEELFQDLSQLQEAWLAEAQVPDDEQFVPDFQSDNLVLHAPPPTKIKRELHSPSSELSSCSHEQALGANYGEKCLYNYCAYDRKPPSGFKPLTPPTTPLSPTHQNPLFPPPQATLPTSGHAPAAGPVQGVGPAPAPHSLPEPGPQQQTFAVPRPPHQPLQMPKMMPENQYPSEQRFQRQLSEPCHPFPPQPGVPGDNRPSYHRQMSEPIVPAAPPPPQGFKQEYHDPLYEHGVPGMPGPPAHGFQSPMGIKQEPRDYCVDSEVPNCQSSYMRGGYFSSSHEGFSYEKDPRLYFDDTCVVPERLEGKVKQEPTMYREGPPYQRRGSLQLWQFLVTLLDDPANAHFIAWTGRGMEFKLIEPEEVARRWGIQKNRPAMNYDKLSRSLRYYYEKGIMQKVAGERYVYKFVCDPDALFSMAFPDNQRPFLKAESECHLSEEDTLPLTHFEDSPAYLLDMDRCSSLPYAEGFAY
Method in brief: as §1

SPIC = biological target: T2, SPIC (Homo sapiens, UniProt Q8N5J4 1-248)
T2 sequence: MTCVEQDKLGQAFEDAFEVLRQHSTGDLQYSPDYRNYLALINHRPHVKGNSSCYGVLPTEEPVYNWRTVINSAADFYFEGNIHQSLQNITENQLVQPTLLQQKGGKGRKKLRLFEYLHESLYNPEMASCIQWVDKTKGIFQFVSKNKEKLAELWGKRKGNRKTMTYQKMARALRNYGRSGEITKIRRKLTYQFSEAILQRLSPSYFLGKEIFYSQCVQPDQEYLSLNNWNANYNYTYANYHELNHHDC
Method in brief: as §1

ELF4 = ELF4 (Homo sapiens, UniProt Q99607 1-663)
Chain of ELF4 (Q99607 whole entry): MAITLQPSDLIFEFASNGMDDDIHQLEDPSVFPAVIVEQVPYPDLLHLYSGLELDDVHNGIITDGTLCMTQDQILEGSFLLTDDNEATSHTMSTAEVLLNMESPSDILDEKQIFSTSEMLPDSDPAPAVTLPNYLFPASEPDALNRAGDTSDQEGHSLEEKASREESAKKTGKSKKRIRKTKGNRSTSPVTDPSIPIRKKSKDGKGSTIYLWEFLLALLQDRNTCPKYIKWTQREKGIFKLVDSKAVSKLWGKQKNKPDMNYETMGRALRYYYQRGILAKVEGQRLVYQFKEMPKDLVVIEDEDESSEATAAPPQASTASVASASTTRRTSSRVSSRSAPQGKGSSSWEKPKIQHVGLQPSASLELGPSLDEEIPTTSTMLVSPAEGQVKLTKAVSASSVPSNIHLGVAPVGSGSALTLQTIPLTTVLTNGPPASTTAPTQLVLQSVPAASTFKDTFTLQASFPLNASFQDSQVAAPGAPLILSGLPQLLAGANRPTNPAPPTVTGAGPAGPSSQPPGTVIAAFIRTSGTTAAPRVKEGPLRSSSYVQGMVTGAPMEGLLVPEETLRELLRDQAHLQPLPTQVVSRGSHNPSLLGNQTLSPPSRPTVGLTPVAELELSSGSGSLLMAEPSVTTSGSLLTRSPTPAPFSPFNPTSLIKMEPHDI
Method in brief: as §1

ELK4 = biological target: T3, ELK4 (Homo sapiens, UniProt P28324-2 1-405)
T3 sequence: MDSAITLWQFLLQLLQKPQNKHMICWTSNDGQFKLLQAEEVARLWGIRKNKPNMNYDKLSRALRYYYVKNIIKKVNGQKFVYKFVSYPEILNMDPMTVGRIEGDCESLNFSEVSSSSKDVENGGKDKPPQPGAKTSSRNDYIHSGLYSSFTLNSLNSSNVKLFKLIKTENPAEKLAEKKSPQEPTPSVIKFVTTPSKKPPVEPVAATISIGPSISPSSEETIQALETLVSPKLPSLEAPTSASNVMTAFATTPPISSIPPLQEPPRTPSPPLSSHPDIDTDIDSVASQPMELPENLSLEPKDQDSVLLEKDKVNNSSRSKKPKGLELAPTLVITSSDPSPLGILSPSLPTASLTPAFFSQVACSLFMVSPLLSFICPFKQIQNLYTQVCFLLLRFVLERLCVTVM
Method in brief: as §1

ETV2 = biological target: T4, ETV2 (Homo sapiens, UniProt O00321 1-342)
T4 sequence: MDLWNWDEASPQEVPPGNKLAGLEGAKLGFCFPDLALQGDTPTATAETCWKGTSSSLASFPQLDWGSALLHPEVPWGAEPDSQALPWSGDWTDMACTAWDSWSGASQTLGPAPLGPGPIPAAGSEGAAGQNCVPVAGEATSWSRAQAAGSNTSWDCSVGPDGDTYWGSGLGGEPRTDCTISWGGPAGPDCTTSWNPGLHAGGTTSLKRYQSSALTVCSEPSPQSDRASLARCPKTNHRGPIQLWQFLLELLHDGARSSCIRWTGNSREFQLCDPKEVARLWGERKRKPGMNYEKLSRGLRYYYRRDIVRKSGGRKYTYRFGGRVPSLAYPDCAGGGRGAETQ
Method in brief: as §1

ELF3 = biological target: T5, ELF3 (Homo sapiens, UniProt P78545 1-371)
T5 sequence: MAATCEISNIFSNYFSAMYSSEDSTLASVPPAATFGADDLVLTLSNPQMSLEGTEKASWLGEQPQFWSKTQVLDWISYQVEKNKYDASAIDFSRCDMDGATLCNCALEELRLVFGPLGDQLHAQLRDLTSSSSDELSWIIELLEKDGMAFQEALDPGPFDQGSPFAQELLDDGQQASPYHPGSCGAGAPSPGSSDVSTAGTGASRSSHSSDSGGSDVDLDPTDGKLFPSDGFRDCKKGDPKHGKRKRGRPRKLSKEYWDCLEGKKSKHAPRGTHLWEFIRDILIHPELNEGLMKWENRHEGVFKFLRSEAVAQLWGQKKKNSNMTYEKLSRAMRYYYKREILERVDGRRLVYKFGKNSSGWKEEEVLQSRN
Method in brief: as §1

ETV1 = ETV1 (Homo sapiens, UniProt P50549 1-477)
Chain of ETV1 (P50549 whole entry): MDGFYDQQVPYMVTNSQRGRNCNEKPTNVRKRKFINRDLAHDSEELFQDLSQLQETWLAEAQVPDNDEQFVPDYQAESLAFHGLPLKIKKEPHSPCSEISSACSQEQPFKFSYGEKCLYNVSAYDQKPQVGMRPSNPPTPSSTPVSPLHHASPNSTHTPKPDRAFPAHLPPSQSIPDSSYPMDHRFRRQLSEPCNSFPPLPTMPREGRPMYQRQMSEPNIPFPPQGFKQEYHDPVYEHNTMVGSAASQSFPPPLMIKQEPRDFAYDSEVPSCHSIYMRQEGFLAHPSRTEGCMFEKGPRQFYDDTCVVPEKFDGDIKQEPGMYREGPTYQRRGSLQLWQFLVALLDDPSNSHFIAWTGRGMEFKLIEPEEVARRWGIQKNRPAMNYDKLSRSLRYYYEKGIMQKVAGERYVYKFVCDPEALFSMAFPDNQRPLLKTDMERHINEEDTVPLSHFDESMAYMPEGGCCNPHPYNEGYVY
Method in brief: as §1

ERF = biological target: T6, ERF (Homo sapiens, UniProt P50548 1-548)
T6 sequence: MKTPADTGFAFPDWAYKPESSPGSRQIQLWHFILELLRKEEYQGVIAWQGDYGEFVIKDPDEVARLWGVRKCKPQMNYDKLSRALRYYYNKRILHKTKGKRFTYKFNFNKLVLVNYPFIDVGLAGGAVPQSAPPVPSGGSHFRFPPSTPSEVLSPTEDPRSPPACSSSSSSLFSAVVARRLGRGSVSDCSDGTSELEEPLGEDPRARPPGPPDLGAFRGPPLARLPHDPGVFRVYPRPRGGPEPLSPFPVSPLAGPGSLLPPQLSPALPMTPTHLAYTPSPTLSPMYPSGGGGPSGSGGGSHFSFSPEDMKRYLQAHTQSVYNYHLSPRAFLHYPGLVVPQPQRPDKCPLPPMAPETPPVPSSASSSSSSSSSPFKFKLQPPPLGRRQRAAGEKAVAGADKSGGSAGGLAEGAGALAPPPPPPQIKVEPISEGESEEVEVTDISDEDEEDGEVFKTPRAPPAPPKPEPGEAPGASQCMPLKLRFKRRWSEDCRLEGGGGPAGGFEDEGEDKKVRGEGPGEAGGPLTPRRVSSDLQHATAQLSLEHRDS
Method in brief: as §1

ETV3L = biological target: T7, ETV3L (Homo sapiens, UniProt Q6ZN32 1-361)
T7 sequence: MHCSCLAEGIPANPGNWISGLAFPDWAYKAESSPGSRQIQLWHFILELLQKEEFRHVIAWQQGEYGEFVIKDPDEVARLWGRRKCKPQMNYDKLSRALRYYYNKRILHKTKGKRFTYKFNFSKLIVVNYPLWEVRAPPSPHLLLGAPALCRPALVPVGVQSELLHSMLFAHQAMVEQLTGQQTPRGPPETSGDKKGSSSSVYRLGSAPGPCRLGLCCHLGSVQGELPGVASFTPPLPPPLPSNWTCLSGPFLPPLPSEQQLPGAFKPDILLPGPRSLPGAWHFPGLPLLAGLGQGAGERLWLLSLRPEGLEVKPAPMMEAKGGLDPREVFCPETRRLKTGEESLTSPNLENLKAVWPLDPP
Method in brief: as §1

ETS2 = biological target: T8, ETS2 (Homo sapiens, UniProt P15036 1-469)
T8 sequence: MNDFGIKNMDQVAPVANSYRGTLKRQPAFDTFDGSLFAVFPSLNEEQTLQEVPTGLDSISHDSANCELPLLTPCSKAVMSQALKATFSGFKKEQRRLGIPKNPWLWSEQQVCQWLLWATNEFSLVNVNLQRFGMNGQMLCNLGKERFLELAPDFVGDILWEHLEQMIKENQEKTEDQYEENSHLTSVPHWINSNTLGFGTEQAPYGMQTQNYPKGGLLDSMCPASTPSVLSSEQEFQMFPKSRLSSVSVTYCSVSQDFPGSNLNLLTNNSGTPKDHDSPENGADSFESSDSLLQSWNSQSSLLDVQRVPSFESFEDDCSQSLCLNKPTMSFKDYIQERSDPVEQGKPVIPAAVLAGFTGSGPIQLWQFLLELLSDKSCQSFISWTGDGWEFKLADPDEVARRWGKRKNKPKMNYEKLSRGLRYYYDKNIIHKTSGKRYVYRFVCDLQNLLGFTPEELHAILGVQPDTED
Method in brief: as §1

SPDEF = biological target: T9, SPDEF (Homo sapiens, UniProt O95238 1-335)
T9 sequence: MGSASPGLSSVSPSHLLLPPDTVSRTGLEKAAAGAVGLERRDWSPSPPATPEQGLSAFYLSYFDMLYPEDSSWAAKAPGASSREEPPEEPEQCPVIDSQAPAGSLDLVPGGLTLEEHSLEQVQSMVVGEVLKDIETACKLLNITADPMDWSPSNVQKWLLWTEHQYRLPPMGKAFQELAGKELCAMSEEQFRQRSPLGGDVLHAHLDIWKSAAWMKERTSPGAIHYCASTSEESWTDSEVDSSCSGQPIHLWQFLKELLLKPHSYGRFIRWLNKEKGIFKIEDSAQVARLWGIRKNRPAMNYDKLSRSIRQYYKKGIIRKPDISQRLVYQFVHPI
Method in brief: as §1

ETV7 = biological target: T10, ETV7 (Homo sapiens, UniProt Q9Y603 1-341)
T10 sequence: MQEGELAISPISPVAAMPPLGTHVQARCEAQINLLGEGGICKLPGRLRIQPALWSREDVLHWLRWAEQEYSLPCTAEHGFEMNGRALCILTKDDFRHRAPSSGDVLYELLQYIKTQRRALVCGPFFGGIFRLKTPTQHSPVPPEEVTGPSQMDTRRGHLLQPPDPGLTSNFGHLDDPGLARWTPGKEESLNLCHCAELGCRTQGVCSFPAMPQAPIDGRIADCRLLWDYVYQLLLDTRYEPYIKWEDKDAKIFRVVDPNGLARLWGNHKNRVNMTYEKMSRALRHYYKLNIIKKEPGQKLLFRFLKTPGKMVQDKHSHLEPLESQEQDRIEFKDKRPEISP
Method in brief: as §1

ELF5 = biological target: T11, ELF5 (Homo sapiens, UniProt Q9UKW6-2 1-255)
T11 sequence: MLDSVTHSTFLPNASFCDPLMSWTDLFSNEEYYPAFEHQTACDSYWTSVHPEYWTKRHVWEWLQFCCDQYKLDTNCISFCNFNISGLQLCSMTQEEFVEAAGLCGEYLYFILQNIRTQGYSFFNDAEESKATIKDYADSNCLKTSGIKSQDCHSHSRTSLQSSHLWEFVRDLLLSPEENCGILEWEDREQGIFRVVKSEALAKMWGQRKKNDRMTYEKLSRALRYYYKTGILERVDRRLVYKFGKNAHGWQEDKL
Method in brief: as §1

ETV3 = biological target: T12, ETV3 (Homo sapiens, UniProt P41162-2 1-143)
T12 sequence: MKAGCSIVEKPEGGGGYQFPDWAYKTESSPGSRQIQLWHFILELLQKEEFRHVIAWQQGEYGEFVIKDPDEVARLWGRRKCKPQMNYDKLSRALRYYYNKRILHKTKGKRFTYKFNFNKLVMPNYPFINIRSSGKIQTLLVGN
Method in brief: as §1

ETV6 = ETV6 (Homo sapiens, UniProt P41212 1-452)
Chain of ETV6 (P41212 whole entry): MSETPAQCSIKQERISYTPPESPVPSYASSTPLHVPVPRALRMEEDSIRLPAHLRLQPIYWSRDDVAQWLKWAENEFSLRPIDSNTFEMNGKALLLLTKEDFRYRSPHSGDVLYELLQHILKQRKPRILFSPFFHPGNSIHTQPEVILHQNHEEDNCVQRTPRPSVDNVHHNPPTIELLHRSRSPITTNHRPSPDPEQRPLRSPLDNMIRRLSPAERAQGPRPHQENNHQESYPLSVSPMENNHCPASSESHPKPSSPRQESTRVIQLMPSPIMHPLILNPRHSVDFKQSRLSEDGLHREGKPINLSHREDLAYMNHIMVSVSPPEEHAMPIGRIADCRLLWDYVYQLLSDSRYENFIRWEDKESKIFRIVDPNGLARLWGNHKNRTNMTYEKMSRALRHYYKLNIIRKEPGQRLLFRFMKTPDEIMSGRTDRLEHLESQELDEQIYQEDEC
Method in brief: as §1

Row | Sequence | binding signal (FEV) | binding signal (ETV5) | binding signal (SPIC) | binding signal (ELF4) | binding signal (ELK4) | binding signal (ETV2) | binding signal (ELF3) | binding signal (ETV1) | binding signal (ERF) | binding signal (ETV3L) | binding signal (ETS2) | binding signal (SPDEF) | binding signal (ETV7) | binding signal (ELF5) | binding signal (ETV3) | binding signal (ETV6)
1 | CGCCGC | 1.24 fold enrichment (6-mer frequency, TF over GST control) | 1.13 fold enrichment (6-mer frequency, TF over GST control) | 1.22 fold enrichment (6-mer frequency, TF over GST control) | 1.26 fold enrichment (6-mer frequency, TF over GST control) | 1.05 fold enrichment (6-mer frequency, TF over GST control) | 1.03 fold enrichment (6-mer frequency, TF over GST control) | 1.26 fold enrichment (6-mer frequency, TF over GST control) | 1.29 fold enrichment (6-mer frequency, TF over GST control) | 1.2 fold enrichment (6-mer frequency, TF over GST control) | 1.18 fold enrichment (6-mer frequency, TF over GST control) | 1.2 fold enrichment (6-mer frequency, TF over GST control) | 1.08 fold enrichment (6-mer frequency, TF over GST control) | 1.11 fold enrichment (6-mer frequency, TF over GST control) | 1.08 fold enrichment (6-mer frequency, TF over GST control) | 1.09 fold enrichment (6-mer frequency, TF over GST control) | 1.21 fold enrichment (6-mer frequency, TF over GST control)
2 | CATCCG | 2.77 fold enrichment (6-mer frequency, TF over GST control) | 2.19 fold enrichment (6-mer frequency, TF over GST control) | 2.11 fold enrichment (6-mer frequency, TF over GST control) | 1.82 fold enrichment (6-mer frequency, TF over GST control) | 1.71 fold enrichment (6-mer frequency, TF over GST control) | 2.11 fold enrichment (6-mer frequency, TF over GST control) | 1.9 fold enrichment (6-mer frequency, TF over GST control) | 2.19 fold enrichment (6-mer frequency, TF over GST control) | 1.86 fold enrichment (6-mer frequency, TF over GST control) | 2.11 fold enrichment (6-mer frequency, TF over GST control) | 2.16 fold enrichment (6-mer frequency, TF over GST control) | 3.63 fold enrichment (6-mer frequency, TF over GST control) | 1.96 fold enrichment (6-mer frequency, TF over GST control) | 2.53 fold enrichment (6-mer frequency, TF over GST control) | 2.43 fold enrichment (6-mer frequency, TF over GST control) | 2.03 fold enrichment (6-mer frequency, TF over GST control)
